Tg IFNy HTS: blocks Toxoplasma gondii growth in the presence of IFN-gamma; Toxoplasma gondii growth in IFN-gamma-treated host cells; active compounds read low; activity change, negative = inhibition, % (test concentration not listed); 3.8% of 69,000 active; in the data active = activity change below about -70%, passing the limit was not always enough;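 also: host cells are HeLa cells infected with Toxoplasma gondii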
* hit, by the source's call. The sample as a whole holds a higher share of hits than the screen did.

SMILES	Tg IFNy HTS
Cc1ccc(C(=O)N2CCC3(CC2)CC(CC(=O)NCC(C)C)c2ccccc2O3)o1 (centres undefined)	-39
COc1cc2ncnc(Nc3ccc(F)c(Cl)c3)c2cc1NC(=O)/C=C/CN1CCCCC1	-82*
N#Cc1c(Cl)cccc1Oc1ccc(-c2ccn[nH]2)cc1	-2
C=CCNc1ccccc1C(=O)NCc1c(C)n[nH]c1C	77
COC(=O)c1c(NCc2ccc(OC)cc2)c2cccc(Cl)c2[nH]c1=O	-29
COCCN1C(=O)CCc2cc(NS(=O)(=O)c3ccc(C)c(F)c3)ccc21	-6
CC[C@H](NC(=O)c1c(C)c(-c2ccccc2)nc2ccccc12)c1ccccc1	-12
COc1ccc(-c2nnc(-c3nc(Nc4cc(C)cc(C)c4)c4ccccc4n3)o2)cc1	-101*
CNC(=O)c1ccc(Nc2ncc(C(F)(F)F)c(NCc3nccnc3N(C)S(C)(=O)=O)n2)cc1	-85*
CCCc1ccc(S(=O)(=O)N2CCc3nc(-c4ccc(OC)cc4)sc3C2)cc1	16
Cc1ccc2c(c1)NC1(CCN(S(=O)(=O)c3ccc(NC(=O)CC(C)C)cc3)CC1)c1cccn1-2	26
CCn1c(C2CCCN(C(=O)c3sccc3NC(C)=O)C2)nn(C)c1=O (centres undefined)	-4
CN(C)CCn1cnc2nnc3ccc(C(=O)CCN4CCOCC4)cc3c21	-6
Cc1ccc(NC(=O)Cn2ncc3c(N4CCCC4)ncnc32)cc1Cl	-55
CC(=O)c1cc(C(=O)NCCCN2CCCc3ccccc32)cs1	-2
COc1cc(Nc2c(C#N)cnc3cc(OCCCN4CCN(C)CC4)c(OC)cc23)c(Cl)cc1Cl	-79*
CC1CCN(S(=O)(=O)c2ccc3c(ccc(=O)n3CC(=O)Nc3cccc(F)c3)c2)CC1	-81*
Cc1[nH]cnc1CN(CCO)CC12CC3CC(CC(C3)C1)C2	3
COCCn1cnnc1Cn1ccnc1-c1ccccc1C	1
C[C@@H]1CN([C@@H](C)CO)C(=O)c2cc(NS(=O)(=O)c3ccc(Cl)cc3)ccc2O[C@@H](C)CCCCO[C@@H]1CN(C)Cc1ccncc1	-113*
Cn1cnc2ccc(NC(=O)c3cc(-c4ccccc4Cl)no3)cc21	-13
O=S(=O)(c1ccc(F)cc1)N1C[C@H]2[C@@H](c3ccccc31)[C@@H](CO)N2Cc1ccccc1Cl	-79*
O=S(=O)(c1ccc(F)cc1)N1CC2CCC1C2Oc1cccnc1 (centres undefined)	-14
CCN(CC)C(=O)Oc1ccnc2cc(Cl)ccc12	-40
O=C1c2cccc3cccc(c23)C(=O)N1CCO	-27
SMILES	Tg IFNy HTS
Cc1ccc2nc(COCC(=O)Nc3ncc(Cc4ccccc4)s3)[nH]c2c1	12
Cc1c(C#N)c(NC(=O)c2ccc(Cl)cc2)n(Cc2cccc(Cl)c2)c1C	-51
CC(C)(C)c1cnc(CSc2cnc(NC(=O)C3CCNCC3)s2)o1	-72*
O=c1[nH]c2cc(F)ccc2c(O)c1-c1nc(-c2cccc(F)c2)no1	-3
CCN1CCC2(CN(CCOC)CC23CCN(C(=O)Cc2ccsc2)CC3)C1=O (centres undefined)	-37
COc1ccc(CCC(=O)N2CCN(S(=O)(=O)c3cc4c5c(c3)CCC(=O)N5CCC4)CC2)cc1	6
COc1ccc(NC2CCCN(C(=O)c3cnc(C(C)C)nc3C)C2)cc1 (centres undefined)	8
COCCN1C(=O)N(C2Cc3ccccc3C2)C(=O)C12CCN(Cc1c(C)nc3sccn13)CC2	1
CC[C@H]1C[C@@H](NC(=O)c2ccccc2)C[C@@H](CCn2nc(C)cc2C)O1	-4
CC(=O)c1ccccc1-c1ccccc1C(=O)NC(C)C	-45
CCCN(Cc1cccc(Cl)c1)C(=O)CCSC	-29
CCc1ccc(NC(=O)N2CCC3(CC2)OC(C(=O)NCC(C)C)Cn2ccnc23)cc1 (centres undefined)	60
O=C1CCc2cc(NC(=O)C(F)(F)F)ccc2N1	-3
COc1ccc(-c2nc3c(s2)CN(S(=O)(=O)c2cc(F)ccc2C)CC3)cc1OC	-68
CO[C@H]1CN(C)C(=O)c2ccc(NC(=O)c3cccc(F)c3)cc2OC[C@@H](C)NC[C@@H]1C	47
CC(=O)Nc1cccc(C(=O)N(Cc2ccsc2)CC2CCCO2)c1 (centres undefined)	150
Cc1ccsc1-c1nc(CN(C)Cc2nnc(-c3ccccc3)o2)c(C)o1	-5
COc1ccc(-c2cc(C)ccc2OCC(N)=O)cc1Cl	10
O=C(CSC1=NC(c2ccccc2)(c2ccccc2)C(=O)N1)Nc1ccc(Cl)cc1	108
CCCC(=O)N1CCc2c([nH]c3ccccc23)C1c1ccc(Cl)cc1 (centres undefined)	-104*
CC(C)N1CCC2(CC1)CN(S(=O)(=O)c1cccc(F)c1)Cc1ccccc12	-15
CC(C)C[C@H](NC(=O)[C@@H](O)[C@H](N)Cc1ccccc1)C(=O)O	10
COc1ccc(-c2cccc3c(C(N)=O)cccc23)cn1	14
CCn1c(-c2cc(NC(=O)c3cncc(Br)c3)n[nH]2)cc2ccc(OC)cc21	-85*
c1ccc(-c2nnc(-c3csc(-c4cccnc4)n3)o2)cc1	303
SMILES	Tg IFNy HTS
O=C(COc1cccc2ccccc12)Nc1ccc(CN2CCOCC2)cc1	18
CCc1cnc(N2CCC3(CC(Nc4ncccc4F)CO3)C2)nc1 (centres undefined)	-5
COc1cccc(-c2nc(Cn3ccn4nc(-c5cccs5)cc4c3=O)c(C)o2)c1OC	-97*
CCn1c(CCC(=O)O)nc2ccccc21	12
CCOCC(=O)NCCc1sc(-c2cccc(F)c2)nc1C	62
COCCN1C(=O)CCC12CCN(C(=O)COC)CC2	0
Clc1ccc(C2(c3ccc(-c4cn[nH]c4)cc3)CCNCC2)cc1	-72*
CC(C)NC(=O)N1CCC[C@]2(C(=O)N3CCOCC3)CN(Cc3cnn(C)c3)C[C@H]2C1	6
O=C(NCCc1csc(-c2ccccc2)n1)[C@H]1CSCN1C(=O)c1cccc(F)c1	4
COc1ccc(-c2nnc(-c3nc(NCc4ccccc4)c4ccccc4n3)o2)cc1	-69
CN1CCN(c2ncccc2CNC(=O)COCC2CCCO2)CC1 (centres undefined)	-3
